Assay results taken from PubChem BioAssay AID1578 (Sanford-Burnham Center for Chemical Genomics, 2009).
Among all 290,000 compounds or so, about 3,000 (1%) were called active. Rule as the data show it: active = inhibition mostly above about 36% (no sharp cut-off); inactive = mostly below about 34%. The sample as a whole holds a higher share of actives than the screen did.

Test: NOD1 signaling inhibitors, primary screen, cell-based, luminescence, uHTS (AID 1578);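 also: HEK-293T reporter cells stimulated with the NOD1 agonist gamma-tri-DAP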
Conditions: NOD1-driven NF-kB luciferase reporter cells, at 4 µM, active compounds read high

inhibition, active:
Cc1ccc(C(=O)n2c(N)nc3ccccc32)cc1 41.2%
Cc1ccc(Sc2ccc(/C=N/O)cc2[N+](=O)[O-])cc1 54.4%
CC(C)(C)c1ccc(N/N=C(\C#N)S(=O)(=O)C(C)(C)C)cc1 41%
NC(=O)CSc1nc(C23CC4CC(CC(C4)C2)C3)nc2ccccc12 58.4%
CCCNC(=O)c1ccc(S(=O)(=O)c2ccc(OC)cc2)c([N+](=O)[O-])c1 63.9%
CCOC(=O)c1cnc(Nc2nc3ccccc3o2)nc1C 78.1%
O=C(Nc1ccccc1)c1cc2ccccc2c(=O)s1 63.7%
COc1ccc(Cc2n[nH]c(=S)n2Cc2ccccc2)cc1Cl 44.7%
O=C(O)CC(NC(=O)C1CCCCC1)c1ccc(OC2CCCC2)cc1 (stereo unspecified) 65.3%
CN(CCC#N)C(=O)COC(=O)c1ccccc1C(=O)c1ccc(Cl)c([N+](=O)[O-])c1 55.1%
CN=C1SC(CC(=O)Nc2ccccc2F)C(=O)N1/N=C/c1ccc(O)c(OC)c1 (stereo unspecified) 47.1%
Cc1ccsc1/C=C/c1ccc2cccc(O)c2n1 63.2%

inhibition, inactive:
CC(=O)C(=Cc1ccc(C(=O)O)cc1)C(C)=O -17.7%
Cc1ccc(C(C)NC(=S)NCc2ccc(F)cc2)cc1C (stereo unspecified) -16.4%
C=CCO/N=C/C1C(=O)CC(C)(C)CC1=O -25.9%
NC(=O)CCc1nc2cc(C(F)(F)F)ccc2n(Cc2ccccc2)c1=O -13%
CC(=O)c1sc(N/N=C\c2cccc(Br)c2)nc1C 3.9%
O=C(N/N=C/c1ccc(Cl)cc1Cl)C(=O)NC1CC1 -3.9%
COc1ccc(/C=C2\SC(=O)N(CCNC(=O)Cc3coc4cc(C)ccc34)C2=O)cc1OC -2.7%
CCOC(=O)Cc1ccc(NC(=O)c2ccc([N+](=O)[O-])cc2)cc1 -35.6%
CC1CCCC(C)N1C(=O)Cn1nnc(-c2ccc([N+](=O)[O-])cc2)n1 (stereo unspecified) -36.1%
CCC(=O)Nc1nc2ccc3sc(C)nc3c2s1 17.2%
CCOc1ccc(NC(=O)Nc2cc(OCC(F)(F)F)cc(OCC(F)(F)F)c2)cc1 -32.9%
Cc1ccc(C(=O)CSc2cc(C)nc(SCC(=O)c3ccccc3)n2)cc1 61.4%
Cn1ncc(Cl)c1C(=O)Nc1sc2c(c1C(N)=O)CCC2 -24.6%
CCn1c2ccccc2c2cc(/C=N/NC(=O)c3ccccc3)ccc21 41.4%
O=c1c2ccccc2nc2n1CCS2 -2.5%
COc1ccc(OC)c2c1sc(=NC(=O)c1cccc(N3C(=O)CCC3=O)c1)n2C -1.9%
C=CCN(CC=C)C(=O)c1ccc(OC2CCN(S(=O)(=O)N(C)C)CC2)cc1 -27.3%
COc1ccc(C(C(=O)NCC2CCCO2)N(C(=O)CNC(=O)c2cccs2)c2ccc(C)cc2)cc1OC (stereo unspecified) 4.3%
O=c1c[n+]([O-])c2ccccc2n1OCc1ccccn1 0.2%
Cc1ccc(-c2onc3ccc(Cl)cc23)cc1 -3.6%
O=S(=O)(c1ccc(F)cc1)N1CCN(CC(O)COc2ccccc2F)CC1 (stereo unspecified) -0.6%
Nc1nc(-c2ccccc2)c(C(=O)Nc2ccccc2)s1 -28.9%
CCc1cccc2c(C(=O)COC(=O)c3ccccc3)c[nH]c12 -19.8%
CCCCn1c(SCC(=O)c2ccccc2)nc2ccsc2c1=O 21.6%
Cc1ccc(C)c(NC(=O)CSc2nnc([C@@H]3CCCN3C(=O)OC(C)(C)C)o2)c1 9.1%
Cc1c(N)cc[n+](CC(=O)c2ccccc2)c1C -3.9%
Cc1ccc(C(=O)c2oc3nc(C)cc(C)c3c2N)cc1 -6.8%
CC(=O)CSc1nnc2c3ccccc3nc(C(C)(C)C)n12 -19.2%
CCOC(=O)C1=C(CSc2nc3ccccc3s2)NC(=O)NC1c1cccc([N+](=O)[O-])c1 (stereo unspecified) 32.6%
COc1cccc(CNC(=O)N2CCN(S(=O)(=O)c3ccc(Cl)cc3)CC2)c1 12.4%
Cc1[nH]c(C)c(S(=O)(=O)NCc2ccc(Cl)cc2)c1C(=O)N1CCCC1 -23.5%
COc1cc(NC(=O)/C=C/c2ccccc2[N+](=O)[O-])cc(OC)c1 -36.1%
CCOC(=O)c1c(C)[nH]c(C)c1C(=O)CSc1nc2ccccc2c(=O)n1-c1ccc(F)cc1 -19.8%
CCCCN(C)Cc1c(C)[nH]c2c(Cl)cccc2c1=O -15%
NS(=O)(=O)c1ccc(CNC(=O)c2cccnc2Cl)cc1 -10.3%
Cc1cccc(C)c1Nc1nnc(SCc2nc3ccccc3s2)s1 -39.5%
NC(=O)c1cc(-c2csc(NCCc3ccccc3)n2)ccc1O -52.8%
Cc1ccc(C(=O)NCc2nnc(SCC(=O)NC(C)c3ccccc3)n2C)cc1 (stereo unspecified) -35.4%
COCCN1CCN(C(=O)C2CCC(=O)N(Cc3ccccc3F)C2)CC1 (stereo unspecified) -13.9%
Cc1cc(C(=O)COC(=O)c2ccc(Br)o2)c(C)n1Cc1ccco1 -24.2%
C(=N\n1c2ccccc2c2ccccc21)/c1ccccc1 6.6%
CNC(=O)Nc1cccc(C(F)(F)F)c1 -23%
CC1(c2ccccc2)CC(C)(C)N(C(=O)c2cc([N+](=O)[O-])cc([N+](=O)[O-])c2)c2ccccc21 (stereo unspecified) -2.3%
CCOC(=O)c1c(C)oc2c1c(C=NCCO)c(O)c1ccccc12 -37.2%
COc1ccc(C2C(C(=O)c3sc(C)nc3C)=C(O)C(=O)N2CCN(C)C)cc1 (stereo unspecified) -18.4%
CC1CC(NC(=O)c2cnc3n(c2=O)CCS3)CC(C)(C)C1 (stereo unspecified) -9%
c1ccc(SCc2cn(C[C@H]3CC[C@@H]([C@@H]4CC[C@H](Cn5cc(CSc6ccccc6)nn5)O4)O3)nn2)cc1 22.8%
Cc1ccc(C(=O)n2nc(-c3ccco3)nc2N)cc1 -20.6%
CCOc1ccc2c(c1)OC(c1ccccc1)(C(F)(F)F)NC2=O (stereo unspecified) -42.1%
CC(=O)Nc1ccc(NC(=O)C2(C)CC2(Cl)Cl)cc1 (stereo unspecified) -29.2%
COc1cccc(C(=O)N2CCC(n3nccc3NC(=O)CCOc3ccccc3)CC2)c1 -25.4%
CC(=O)CCSc1ncnc2sc(-c3ccccc3)cc12 -75.9%
C=CCc1cccc(/C=N/NC(=O)C(=O)Nc2ccc(C)cc2)c1O -24.6%
c1ccc(CN=C2NN=C(c3cc4ccccc4o3)CS2)cc1 -43%
O=C(N/N=C/c1ccccn1)c1ccc(NC(=O)c2cccc([N+](=O)[O-])c2)cc1 -22.2%
CCN1CCN(C(=O)c2cc(COc3ccc4ncccc4c3)on2)CC1 26.3%
CC(C)OC(=O)c1cc2c(=O)[nH]c(C(Cl)(Cl)Cl)nc2o1 -25.8%
CN=c1scc(-c2ccccc2F)n1/N=C/c1ccc(O)c(O)c1O -44.9%
Cc1ccc(CC2C(=O)N(c3cc(Cl)ccn3)C(=O)C2C)cc1 (stereo unspecified) -9.5%
O=C(c1cc2cc(Cl)ccc2o1)N1CCCC1 -13%
NC(=O)N/N=C/c1c(O)ccc2oc3c(c12)CCCC3 -15.5%
OC(COC(c1ccc(Cl)cc1)c1ccc(Cl)cc1)CN1CCCC1 (stereo unspecified) -28.8%
CCOC(=O)c1c(CCl)nc2ccccc2c1C -9.2%
Cc1cc2c3c(c1)C1(C(=O)N3C(C)(C)CC2C)C(C#N)=C(N)OC2=C1C(=O)CC(C)(C)C2 (stereo unspecified) -22.2%
CCCCCc1c(C)c(C#N)c2nc3ccccc3n2c1-n1ccnc1C 15.8%
COc1ccc(Cn2c3nc4ccccc4nc3c3c(=O)n(Cc4ccco4)cnc32)cc1 32.5%
Cc1ccc(OCCCC(=O)NCc2ccco2)c(C)c1 -28.1%
COc1cccc(-c2c[nH]c(=O)[nH]c2=O)c1 -6.8%
CCCC/C(O)=C1\C(=O)CCCC1=NCCc1c(C)[nH]c2ccc(OC)cc12 -7.7%
O=C(/C=C/c1ccccc1)NC(=S)Nc1ccc(N2CCOCC2)cc1 -25.8%
Clc1ccccc1-c1ccc(CN2CCN(c3ccccc3)CC2)o1 7.9%
COc1ccc(CN(C)C(=O)c2ccc(COc3ccccc3)cc2)c(OC)c1 -11.1%
NC(=O)NC(=O)CSc1ccccc1 -37.5%
CCOC(=O)C1=C(C)N(C)C(=S)NC1c1ccc(Cl)cc1Cl (stereo unspecified) -11.6%
OCCN(CCO)CC(O)CN1c2ccccc2Sc2ccccc21 (stereo unspecified) 2.7%
COC(=O)c1ccc(CSc2cc(C)c3cccc(C)c3n2)o1 -10.2%
O=C(NCc1ccc2c(c1)OCO2)Nc1ccc([N+](=O)[O-])cc1 -44.5%
COc1ccc(N(C(C)C(=O)N/N=C/c2ccc(OC(C)C)cc2)S(C)(=O)=O)cc1 (stereo unspecified) 14.7%
O=C(NCc1nc(-c2ccc(C(F)(F)F)cc2)no1)Nc1ccc(OC(F)(F)F)cc1 5.1%
COc1cc2c(cc1OC)C(c1ccc(-c3ccc(Cl)c(Cl)c3)o1)=NCC2 63.1%
Nc1ccc(Br)cc1C(NCC(=O)O)c1ccccc1 (stereo unspecified) -19%
NNc1nc(C(F)(F)F)nc2ccccc12 -7.9%
CCOc1ccc(S(=O)(=O)N(CC)CC(=O)N2CCOCC2)cc1C -22.7%
Cc1cc(NC(=O)c2ccc(Br)o2)ccc1NC(=O)c1ccco1 -55.3%
